Common to all, as to assay: NCI-60 one-dose screen, 48 h (100 = growth as untreated, 0 = no growth, -100 = all killed)
Settings in all cases: 10 µM unless noted

Experiment [1] relates to SK-MEL-2 melanoma.
In experiment [2] the test system is EKVX NSCLC.
In experiment [3] the test system is SN12C renal.
Experiment [4] has as its system UO-31 renal.
Experiment [5] concerns TK-10 renal.
Experiment [6] deals with ACHN renal.
In experiment [7] the test system is CAKI-1 renal.
For experiment [8], the system named is A498 renal.
Experiment [9] concerns CCRF-CEM leukemia.
Experiment [10] concerns SR leukemia.
Experiment [11] concerns OVCAR-8 ovarian.
The test system of experiment [12] is OVCAR-5 ovarian.
Experiment [13] has as its system OVCAR-4 ovarian.
Experiment [14] relates to SK-OV-3 ovarian.
Experiment [15] concerns IGROV1 ovarian.
In experiment [16] the test system is OVCAR-3 ovarian.
Experiment [17] relates to HS 578T breast.
Experiment [18] deals with NCI/ADR-RES ovarian.
In experiment [19] the test system is RPMI-8226 leukemia.
The test system of experiment [20] is MOLT-4 leukemia.

Compounds without any hit were thinned out: in the full panel of roughly 83,000, 20% have a hit.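 Step 1: grow cells in 96-well plates. Step 2: add test compound at a single concentration. Step 3: incubate 48 h. Step 4: record percent growth.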 Unmarked numbers belong to inactive results. Activity calls are given as the source filed them. How the source made its calls: active means growth percent below 10; inactive means the rest.

For `COc1cc(N=Nc2ccc(N)cc2)c(OC)cc1N=Nc1ccccc1.[Cl][Zn][Cl]`, the growth is 112% in [1]; 103% in [2]; 102% in experiment [3]; 53.1% in experiment [4]; 140% in experiment [5]; 91.1% in experiment [6]. The growth in experiment [7] was 75.1%; in [8], 116%; in experiment [9], 106%; in [10], 93.2%; in experiment [11] it was 98.8%; in [12], 96.4%. Besides, the growth in experiment [13] is 92.3%; in [14], 96.5%; in experiment [15], 47.6%; in experiment [16], 99.8%; in experiment [17] it was 107%; in experiment [18], 95.8%.
For the molecule `Cc1ccc(C(=O)CSc2nc(-c3ccc(Br)cc3)c(C#N)c(=O)[nH]2)cc1`, the growth in [1] is 106%; in experiment [2], 106%; in [3], 99.5%; in experiment [4], 88.5%; in experiment [5], 103%; in [6], 110%. Moreover, the growth was 87.2% in experiment [7]; 65.1% in experiment [8]; 105% in experiment [9]; 101% in [19]; 88.8% in experiment [11]; 105% in experiment [12]. For the same molecule, the growth in [13] is 85.9%; in experiment [14] it was 104%; in experiment [15], 99.3%; in experiment [16], 99.7%; in experiment [17] it was 93%; in [18], 97.5%.
Consider `O=C1OC(c2nc3ccccc3s2)=C/C1=C\c1ccc(O)cc1`, for which the growth was 110% in experiment [1]; 102% in experiment [2]; 93.9% in experiment [3]; 75.8% in [4]; 114% in [5]; 99.5% in experiment [6]. For the same molecule, the growth in [7] was 85.4%; in experiment [8], 108%; in [20], 102%; in experiment [10] it was 100%; in experiment [19] it was 114%; in experiment [11] it was 106%. Moreover, the growth in experiment [12] was 85.5%; in experiment [13] it was 100%; in experiment [14] it was 103%; in experiment [15] it was 95.1%; in experiment [16], 110%; in experiment [17], 89.6%. Further, in [18], the growth was 106%.
Take `COC(=O)[C@]12CC[C@@H](C)[C@H](C)[C@@H]1C1=CC[C@@H]3[C@@]4(C)C(C=O)=C[C@@](C)(COS(C)(=O)=O)[C@@H]4C(=O)C[C@@]3(C)[C@]1(C)CC2`: the growth in experiment [1] is 66.9%; in [2], 53.2%; in experiment [3], 36.2%; in experiment [4] it was 34.2%; in experiment [5], 54.2%; in experiment [6] it was 17.8%. The growth in experiment [7] is 53.3%; in experiment [8], 98.2%; in [9], 30.9%; in experiment [10], 24.9%; in [19], 23.4%; in [12], 67.1%. Moreover, the growth is 37.7% in experiment [13]; 66.4% in experiment [14]; 52.1% in experiment [15]; 31.4% in experiment [16]; 62.3% in experiment [17]; 38.6% in experiment [18].
In the case of `CC(=O)[C@@H]1CC[C@]2(COS(=O)(=O)c3ccc(C)cc3)CC[C@]3(C)[C@H](CC[C@@H]4[C@@]5(C)CCCNC(C)(C)[C@@H]5CC[C@]43C)[C@@H]12`, the growth in [1] was 105%; in experiment [2], 94%; in experiment [3], 78%; in experiment [4] it was 66.3%; in [5], 106%; in experiment [6], 87.1%. Also, the growth was 82.7% in experiment [7]; 85.9% in [8]; 21.9% in experiment [20]; -24.6% (active) in experiment [10]; 46.4% in experiment [19]; 84% in [11]. Besides, the growth was 81% in [12]; 60.6% in experiment [13]; 91.1% in experiment [14]; 58.2% in [15]; 88.1% in experiment [16]; 81.7% in experiment [17]. In addition, in experiment [18], the growth was 78.8%.
Turning to `O=C(Nc1cccc(C(F)(F)F)c1)Nc1cccc(C(F)(F)F)c1`, the growth in experiment [1] was -28.5% (active); in [2], 13.8%; in [3], 2.57% (active); in [4] it was 4.46% (active); in experiment [5], -0.607% (active); in [6] it was 5.92% (active). Moreover, the growth is 16.4% in [7]; -18.2% (active) in [8]; 2.44% (active) in experiment [9]; -22.6% (active) in experiment [10]; 4.98% (active) in experiment [11]; 23.9% in experiment [13]. The growth was -15.3% (active) in experiment [14]; 26.8% in experiment [15]; 14.4% in [16]; 8.56% (active) in experiment [17]; 7.46% (active) in experiment [18].
As for `CCC(CO)Nc1nc2ccc(Cl)cc2c2ccccc12` (stereo not given), the growth in experiment [1] is 84.1%; in experiment [2], 47.9%; in experiment [3], 71.1%; in experiment [4], 39.5%; in experiment [5], 54.3%; in experiment [6] it was 73.9%. The growth in [7] was 40.9%; in [8], -19% (active); in experiment [9], 56.5%; in [10] it was 26.9%; in experiment [11], 75.1%; in experiment [12], 66.9%. Further, the growth in [13] is 71.3%; in [14] it was 70.7%; in experiment [15], 58.1%; in [16], 62.8%; in experiment [17], 29.5%; in [18], 62.4%.
As to `CC(=O)OC[C@H]1OC(Sc2sc(C(=O)c3ccc(Br)cc3)c(N)c2-c2nc3ccccc3s2)[C@H](OC(C)=O)[C@@H](OC(C)=O)[C@@H]1OC(C)=O` (stereo not given in full), the growth in [1] was 107%; in experiment [2] it was 72.7%; in [3], 33%; in experiment [4], 64.6%; in experiment [5], 111%; in experiment [6], 54.9%. Further, the growth in experiment [7] is 63.8%; in experiment [8], 87.8%; in [9], 44.1%; in [19] it was 43%; in [11], 46.1%; in experiment [12], 65.7%. In addition, the growth in experiment [13] is 12.9%; in experiment [14] it was 96.6%; in experiment [15], 45.6%; in [16], 76.2%; in experiment [17], 43%; in experiment [18], 57.9%.

For the origin of these results see PubChem BioAssay (NCI).
